Compound activity as filed in PubChem.
CRFR2-BP antag: CRF-BP/CRF-R2 complex antagonism; HEK293 CRF-R2/CRF-BP, CRF-induced calcium fluorescence; inhibition, % at 11.8 µM; 0.59% of 350,000 active; AID 588475;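 active = inhibition of the ligand-induced calcium signal above about 50% at the single tested concentration, limit read from the data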
NadD block: NadD (S. aureus) enzyme inhibition; purified NadD enzyme, colorimetric absorbance read-out; inhibition, % at 20 µM; 0.78% of 360,000 active; in the data active = inhibition above about 26%
NRP1-CendR mod: modulators of CendR peptide binding to human neuropilin-1 | FAM-RPARPAR peptide binding to NRP-1, fluorescence polarization | AID 602438 | inhibition, % at 25 µM | 0.85% of 360,000 active;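 active = inhibition or corrected inhibition above about 18%, plus a signal ratio from 0.5 to 1.5, limit read from the data, passing the limit was not always enough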
Myeloid diff MLP: myeloid differentiation induction; calls only at 10 µM; ER-HoxA9 myeloid progenitors, lysozyme-GFP differentiation, flow cytometry; 1% of 360,000 active;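 active = normalized GFP-positive differentiation at or above the plate's own cutoff, the solvent-only control mean plus 3 SD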;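 note: cells exposed to compound for four days before flow analysis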
FAS-TE inh: FAS thioesterase (human) inhibition. 0.67% of 360,000 active. recombinant FAS-TE, OMFH fluorogenic substrate, fluorescence endpoint. AID 602261. inhibition, % at 15 µM;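 active = compounds whose normalised, plate-corrected inhibition of enzyme fluorescence in the single-dose primary screen is 50% or more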;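 note: 0% = DMSO with enzyme and 100% = substrate without enzyme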
* marks the source's active call; other numbers are inactive results; i = inactive; / = no result given; + = active, no number. Sampled rows, rich in hits. Any-hit rate of the full collection: about 3.6%.

SMILES	CRFR2-BP antag	NadD block	NRP1-CendR mod	Myeloid diff MLP	FAS-TE inh
Cc1nc2oc3ccc(F)cc3c(=O)c2cc1C(=O)NC(C)(C)C	2	25	-1	i	8
N#Cc1cccc(C(=O)C(=O)N2CCCN(Cc3ccc(F)cc3)CC2)c1	/	/	7	i	/
CC(=O)C1=C(O)C(=O)N(c2nccs2)C1c1ccccc1 (stereo not drawn)	94*	-4	-16	i	-7
CCc1cccc(NC(=O)CCc2c(C)nn(-c3ccc(N4CCOCC4)nn3)c2C)c1	13	2	32*	i	-5
CC1=C(C(=O)N(C)C)CC(CC(=O)NCCCN(C)C)C(=O)N1CCCN1CCCC1=O (stereo not drawn)	/	-6	12	i	-10
COc1ccc(-c2cc(C(=O)OCC(=O)c3c(N)n(C)c(=O)n(C)c3=O)c3ccccc3n2)cc1	-6	11	-6	i	16
CC1(C)CC(=O)c2cc(C(=O)NC3CCSC3=O)c(=O)n(-c3ccccc3)c2C1 (stereo not drawn)	8	-2	4	i	-4
CC(OC(=O)c1cc(Br)ccc1O)C(=O)Nc1ccc(S(=O)(=O)N2CCCC2)cc1 (stereo not drawn)	-3	0	25*	i	24
O=C(/C=C/c1ccc(Cl)cc1)Nc1nccs1	-5	0	1	+	-3
Cc1ccc(S(=O)(=O)NN=Cc2ccco2)cc1	7	-1	1	i	-6
COC(=O)C1=C(C)N(CCCC(=O)O)C(=O)NC1c1ccc(-c2ccccc2)cc1 (stereo not drawn)	8	-2	30*	i	-4
O=C(COc1ccc(Cl)cc1)N(Cc1ccc(F)cc1)C1CCS(=O)(=O)C1 (stereo not drawn)	-20	-6	5	i	4
C/C(Cl)=C\Cn1c(N2CCCC2)nc2c1c(=O)[nH]c(=O)n2C	-3	-2	-7	i	0
CCOC(=O)Cc1c(C)nc(SC)[nH]c1=O	10	1	11	i	-5
Nc1ccccc1SC1CC(=O)N(c2ccc3c(c2)OCO3)C1=O (stereo not drawn)	84*	-2	2	i	-3
Cc1nn(C)c(NC(=O)c2ccc(Cl)cc2Cl)c1Br	20	-2	-4	+	-2
O=C(NCc1ccccc1)C1=C[C@H](c2ccccc2)C[C@H](OCc2ccc(CO)cc2)O1	83*	2	-12	i	8
CC(C)C(NS(=O)(=O)c1c(Cl)cccc1Cl)C(=O)OCC(=O)c1c[nH]c2ccccc12 (stereo not drawn)	-51	-5	-15	+	3
O=C(c1ccc(Cl)c(S(=O)(=O)N2CCc3ccccc3C2)c1)N1CCN(c2ccccc2)CC1	5	2	-16	i	38
O=C(Nc1ccc(F)cc1)C(c1ccncc1)N1CCN(c2cccc(C(F)(F)F)n2)CC1 (stereo not drawn)	/	/	-9	i	/
CC(C)[C@H](NC(=O)OC(C)(C)C)C(=O)N/N=C/c1ccc2nccnc2c1	92*	-3	5	i	-2
O=C1NCCc2onc(-c3ccc(Br)cc3)c21	/	-2	-9	i	-2
O=C(COC(=O)CCc1c[nH]c2ccccc12)Nc1ccc([N+](=O)[O-])cc1	24	-9	20	i	21
COc1ccc(C(=O)Nc2ccc(C3CC3(Cl)Cl)cc2)cc1 (stereo not drawn)	75*	-7	0	i	4
Cc1nn(S(=O)(=O)c2cccs2)c(C)c1Sc1ccc([N+](=O)[O-])cc1	58*	-6	-7	i	19
SMILES	CRFR2-BP antag	NadD block	NRP1-CendR mod	Myeloid diff MLP	FAS-TE inh
Cc1ccc(S(=O)(=O)N(Cc2ccc(Cl)cc2)c2ccccc2C(=O)O)cc1	-16	-8	5	i	-1
CCOc1ccc(NC(=O)c2ccc3c(=O)n(-c4ccc(OC)cc4OC)c(=S)[nH]c3c2)cc1	/	7	-3	i	14
Cc1cc(-c2ccccc2)[nH]c(=O)c1C#N	-7	-2	3	i	1
C/C(=N/NC(=O)CNc1ccc(C)cc1)c1ccc(Cl)cc1	-49	12	-18	i	6
O=C(/C=C/c1cc[n+](CC(=O)c2ccc3cccc4c3c2CC4)cc1)c1ccc2cccc3c2c1CC3	-9	83*	-54	+	3
O=C1N=c2ccccc2=C1c1sc(Nc2ccc(O)cc2)nc1O	60*	33*	8	i	15
Cc1c(Cl)cccc1NS(=O)(=O)c1ccc2c(c1)C1C=CCC1C(c1ccc(C(=O)O)cc1)N2 (stereo not drawn)	-11	34*	-131	/	26
